Experimental findings from PubChem BioAssay AID1347056 (Sanford-Burnham Center for Chemical Genomics, 2019) are described below.

The campaign covered roughly 360,000 compounds. About 3,600 (1%) were called active. What follows is part of a selection rich in actives, with near analogues and random picks from the rest. Unmarked numbers belong to inactive results.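 How the source made its calls: active means compounds whose plate-normalised and pattern-corrected inhibition of the luciferase reporter signal at the single screening dose is 50% or more; inactive means the rest.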

By inhibition is commonly meant the relative decrease from the control value, in per cent.

The assay in a line: TROY pathway blockers in reporter cells – Q293 LMP1-TROYcd cells, NF-kB luciferase, uHTS, primary screen (AID 1347056). Particulars: 4 h, at 10 µM, hits give high values.
For `COc1ccc(C2/C(=C(/O)c3ccc4c(c3)CC(C)O4)C(=O)C(=O)N2Cc2ccncc2)cc1` (stereo unspecified), the inhibition was -12.1%.

In the case of `COC(=O)c1c(C)[nH]c(C(=O)/C=C/c2ccc(Cl)cc2)c1C`, the inhibition was -12.1%.

Turning to `O=C(Nn1c(SCc2ccc([N+](=O)[O-])cc2)nc2ccccc2c1=O)c1ccc(F)cc1`, the inhibition was 36.3%.

Regarding `O=C1c2ccccc2S(=O)(=O)c2cc(N3CCN(c4ccccn4)CC3)ccc21`, the inhibition was 69.7% (active).

In the case of `CC(=O)N1N=C(c2ccncc2)OC1(Cc1ccccc1)Cc1ccccc1`, the inhibition was 5.47%.

Regarding `COc1ccc(-c2c(C)cc3oc(=O)cc(-c4ccccc4)c3c2C)cc1C=O`, the inhibition is 50.3% (active).

In the case of `Cc1ccc(N/C=C/C(=O)c2ccccc2)cc1C`, the inhibition was 56.6% (active).

On to `COC(=O)c1ccc(C)c(NC(=O)C2CC(=O)N(C3CCCC(C)C3C)C2)c1` (stereo unspecified), for which the inhibition was -0.78%.

In the case of `CC(C)COC(=O)C1C2C=CC3(CN(C(C)c4ccc(Br)cc4)C(=O)C13)O2` (stereo unspecified), the inhibition is -13.1%.

Take `COc1cccc(NC(=O)Nc2ccc(F)cc2)c1`: the inhibition is -52.4%.

For the compound `CCOc1ccc2c(c1)c(=O)c(S(=O)(=O)c1ccc(C)cc1)cn2CC`, the inhibition was 0.7%.

In the case of `CCOc1ccc(CCNC(=O)CCc2nnc3ccc(N4CCCC4)nn23)cc1OCC`, the inhibition was 3.54%.

With `CC(=O)Nc1ccc(C(=O)CSc2nc3ccc(C)cc3[nH]2)cc1`, the inhibition was -46.4%.

On to `O=C(O)CC(SCC(=O)Nc1ccc(Br)cc1)C(=O)O` (stereo unspecified), for which the inhibition was 67.2% (active).

With `CC(=O)Nc1ccc(/C(C)=N/NC(=O)CN(c2ccccc2Br)S(C)(=O)=O)cc1`, the inhibition is 8.85%.

As to `Cc1nc(Nc2ccc3c(c2)OCCO3)c2nnn(Cc3ccccc3Cl)c2n1`, the inhibition was 82.3% (active).

For the compound `COC(=O)c1cc(=O)n(-c2c(Cl)cc(C(F)(F)F)cc2Cl)[nH]1`, the inhibition was 6.27%.

On to `Cc1cccc(C(=O)Nc2ccc3c(c2)C(=O)N(CC(C)C)C3=O)c1`, for which the inhibition is -12.3%.

Take `CC(Nc1nc(N2CCCC2)nc2ccccc12)c1ccccc1` (stereo unspecified): the inhibition was 5.36%.

Regarding `CCOC(=O)C1CCCN(C(=O)c2ccc(C)c(F)c2)CC1` (stereo unspecified), the inhibition was 1.56%.

For the compound `COc1cccc(-c2cc3nc(NCc4ccccc4OC)n(C)c(=O)c3s2)c1`, the inhibition is -20.1%.

As to `c1ccc(Cc2c(-c3ccco3)nc3c4ccccc4ccn23)cc1`, the inhibition is 3.44%.

As to `N#Cc1ccccc1NC(=O)COc1c(Br)cc(Br)c2cccnc12`, the inhibition was 4.34%.

Consider `CCn1c(Cc2ccc(OC)cc2)nnc1SCC(=O)Nc1ccc(N2CCOCC2)cc1`, for which the inhibition was 4.48%.

On to `CCCN(CCC)S(=O)(=O)c1cc2c(cc1Br)CCN2C(=O)CC`, for which the inhibition was 22.4%.

Take `CCCCN1Cc2c(nc3cc(-c4ccccc4)[nH]n3c2=O)C1=O`: the inhibition is 6.47%.

On to `COC(=O)c1sccc1NS(=O)(=O)c1ccc(F)cc1F`, for which the inhibition is 10.6%.

As for `NC(=O)C[n+]1cccc(C(N)=O)c1`, the inhibition is -13.6%.

With `O=C(CN1C(=O)/C(=C\c2ccccc2F)SC1=S)Nc1nc2ccccc2s1`, the inhibition is 68.3% (active).

On to `COc1ccc(C(=NN)c2ccc(OC)cc2)cc1`, for which the inhibition is -42.8%.

As for `O=C(O)C1=C[C@H](c2cccs2)C[C@H](OCCCCO)O1`, the inhibition is -7.03%.

`Cn1c(=O)c2c(nc(Br)n2CCSc2nc3ccccc3o2)n(C)c1=O`: the inhibition was -10.2%.

In the case of `OCc1nc(CO)n(Cc2ccccc2)n1`, the inhibition is 11.6%.

With `Cc1cccc(N2CCN(S(=O)(=O)c3ccc(-c4cc(C)no4)s3)CC2C)c1` (stereo unspecified), the inhibition is -15%.

For the compound `O=C(CCc1[nH]c2ccccc2c1Sc1ccccc1)N(CCO)CCO`, the inhibition is 7.74%.

In the case of `Cc1ccc(NNC(=O)C2CCC2)cc1C`, the inhibition was -8.76%.

As for `Cc1cc(C)nc(S/C=C/C(=O)c2ccccc2)n1`, the inhibition was 54% (active).

Regarding `COc1cc(N2C(=O)CSC2=S)cc(OC)c1OC`, the inhibition is 33.1%.

Turning to `Cc1cc(Br)cn2c(Cc3ccccc3C(F)(F)F)c(C3CCCCC3)nc12`, the inhibition was 15.5%.

Regarding `CCC(Oc1ccccc1C)C(=O)Nc1ccc(S(=O)(=O)Nc2cc(C)on2)cc1` (stereo unspecified), the inhibition is -0.38%.

Consider `CC(C)CCN1CCC(C)(NC(=O)c2ccccc2)C1=O` (stereo unspecified), for which the inhibition is -0.82%.

Consider `O=[N+]([O-])/C=C/c1ccc2c(ccn2Cc2ccccc2)c1`, for which the inhibition was 81.4% (active).

For `COc1ccc(Br)cc1/C=N/Nc1ccc(S(=O)(=O)Nc2ccccc2C(=O)O)cc1[N+](=O)[O-]`, the inhibition is 58% (active).

In the case of `COc1ccccc1N=Cc1c(O)c2ccccc2oc1=O`, the inhibition was 68.1% (active).

For the compound `COc1ccc(C)cc1NC(=O)CSc1cccc[n+]1[O-]`, the inhibition is 13%.

For the compound `O=C(C1CCN(c2nnc(-n3cccc3)s2)CC1)N1CCc2ccccc2C1`, the inhibition is 22.4%.

`COCCN(Cc1cc2cc3c(cc2nc1Cl)OCO3)C(=O)c1cccc(C)c1`: the inhibition was 19.8%.

With `CCOC(=O)C1CCCN(C(=O)Cn2ncc3c(=O)oc4ccc(C)cc4c32)C1` (stereo unspecified), the inhibition is 1.47%.

Turning to `CN1CCN(c2ccc(NC(=O)c3ccc4c(c3)OCCO4)cc2Cl)CC1`, the inhibition is 22.3%.

Take `Cc1cc(=O)c2ccc(NC(=O)c3ccccc3)cc2[nH]1`: the inhibition is -14.4%.

Take `CCOC(=O)c1cnc(COc2ccccc2Cl)[nH]c1=O`: the inhibition is -7.4%.

On to `O=C1/C(=C\Nc2ccccc2)CCN1c1ncccn1`, for which the inhibition is -49.4%.

As for `CC(NC(=O)COC(=O)c1ccc2ccccc2n1)c1ccccc1` (stereo unspecified), the inhibition is -0.28%.

Consider `CCCCCc1c(Cc2ccccc2)ncn1CCc1ccccc1OC`, for which the inhibition was 49.9%.

For `CC(C)CNc1ncnc2c1cnn2Cc1ccc(Cl)cc1`, the inhibition is -3.29%.

With `COc1ccccc1NC(=S)N1CCN(C(c2ccccc2)c2ccccc2)CC1`, the inhibition is 16.1%.

Take `COc1ccc(NC(=O)CCNC(=O)Cn2cnc3sc4c(c3c2=O)CCCC4)cc1OC`: the inhibition was 11.8%.

Take `COc1ccc(Cc2nnc(SCC(=O)Nc3ccc(C)c(C)c3)o2)cc1OC`: the inhibition was 8.78%.

On to `COc1ccc(N(CC(=O)NC(C)(C)C)C(=O)c2ccco2)cc1`, for which the inhibition is -5.86%.

For the compound `CCNS(=O)(=O)c1ccc(CCC(=O)N2CCN(c3cc(Cl)ccc3C)CC2)cc1`, the inhibition was 26.1%.

Consider `CN(c1ccccc1)S(=O)(=O)c1ccc(Cl)c(C(=O)OCC(N)=O)c1`, for which the inhibition was -2.16%.

Consider `CC1(c2ccccc2)NC(=O)N(CC(=O)Nc2cc(Cl)ccc2N2CCOCC2)C1=O` (stereo unspecified), for which the inhibition is -24.9%.

For the compound `O=C(Nc1cc(C(F)(F)F)ccc1Cl)c1cc2nc3c(c(C(F)(F)F)n2n1)CCCC3`, the inhibition was 79% (active).

Regarding `Cc1ccc(C(=O)OC(C)CN2CCOCC2)cc1` (stereo unspecified), the inhibition was -24.8%.

Take `COc1ccccc1-n1nnnc1S(=O)(=O)Cc1ccc(Cl)cc1`: the inhibition is 68.3% (active).

As to `Cc1ccc(C(=O)N/C(=C\c2ccc(F)cc2)C(=O)NCCN2CCOCC2)cc1`, the inhibition was -5.95%.

With `COC(=O)Cc1[nH]n(-c2nc3ccccc3s2)c(=O)c1C(C)=Nc1ccc(OC)cc1`, the inhibition is 54.6% (active).

Take `O=[N+]([O-])/C(N=Nc1ccccc1)=N\Nc1ccccc1`: the inhibition is -1.58%.

As to `NC(=NC(=O)c1ccccc1)N1CCOCC1`, the inhibition was -4.29%.

As to `CN(CC(=O)NC1CCCC1)S(=O)(=O)c1cnc[nH]1`, the inhibition was 7.95%.

As for `Cc1ccc(-n2c(SCC(=O)N3CCC(C(=O)O)CC3)nc3ccccc3c2=O)cc1C`, the inhibition is 28.8%.
